Reference: PubChem BioAssay AID463173 (ICCB-Longwood Screening Facility, Harvard Medical School, 2010)
Where “and” joins values, the source holds several entries; their conditions need not be identical. Equal values may be shown once. Hit rate of the full screen: of about 52,000 compounds, about 4,300 (8.3%) were called active. Cut-off read from the data, not from the text of the source: active = survival mostly below about 52% (no sharp cut-off); inactive = mostly above about 56%. The list comes from a sample in which actives are over-represented; it also holds similar structures and randomly drawn compounds. Some compounds were tested as several samples or in several runs, with calls that do not always agree.

System: DeltatarO mutant
Test: S. aureus survival, RN4220 and DeltatarO strains – OD600, teichoic acid synthesis inhibitors, primary screen (AID 463173)
Conditions: S. aureus RN4220 wild type/DeltatarO growth, OD600, 18 h, stronger effect = lower value, screened at 18.75 µg/mL (by protocol)

| SMILES | survival |
| --- | --- |
| CC1(C)CC(=O)C(C=NCc2ccccc2)=C(O)C1 | 95% (inactive) |
| Cc1ccccc1Nc1c(-c2ccc(Cl)s2)nc2c(C)cccn12 | 69% (inactive) |
| O=C(Nc1ccc2nc(-c3ccccc3)[nH]c2c1)c1ccco1 | 1% (active) |
| CCOc1ccc(NC(=O)N(C(C)C)C2CCN(C(C)=O)CC2)cc1 | 76% (inactive) |
| CCOc1cc(-c2nc(-c3ccc(-c4ccc(C)cc4)nc3OC)no2)cc(OCC)c1OCC | 69% (active) |
| COc1nc(-c2ccccc2)ccc1-c1noc(-c2ccccc2Br)n1 | -1% (active) |
| CCc1ccc(OCCCn2c(-c3ccc(Cl)cc3)nc3ccccc3c2=O)cc1 | 44% (active) |
| CCOc1ccccc1N1CC(c2nc3ccccc3n2Cc2c(C)cc(C)cc2C)CC1=O (stereo unspecified) | 92% (inactive) |
| Cc1nn(C)c(C)c1S(=O)(=O)N(CC(=O)Nc1ccc(F)cc1F)c1ccc(C(C)C)cc1 | 94% (inactive) |
| COc1ccc(NC(=O)NC(C)c2c(-n3cccc3)sc3c2CCN(C)C3)c(OC)c1 (stereo unspecified) | 70% (inactive) |
| CCNC(=O)C1CCN(S(=O)(=O)c2ccc3c(c2)CCCN3C(C)=O)CC1 | 99% (inactive) |
| COc1cccc(C(=O)Nc2ccc3nc(SCc4ccc(C)cc4)sc3c2)c1 | 64% (inactive) |
| Cc1ccc(NC(=O)CCCn2c(=O)c3cccn3c3cccnc32)cc1C | 79% (inactive) |
| COc1ccc2[nH]c(C)c(CCNS(=O)(=O)c3cc(F)ccc3OC)c2c1 | 57% (inactive) |
| COc1ccc(NC(=O)CSc2nc3ccccc3nc2N2CCCCC2)cc1 | 18% (active) |
| Cc1ccc(C)c(NS(=O)(=O)c2cc3c4c(c2)C(C)C(=O)N4CCC3)c1 (stereo unspecified) | 106% (inactive) |
| CCC(=O)N1CCc2cc(Br)cc(S(=O)(=O)CCC(=O)N3CCN(c4ccccc4F)CC3)c21 | 80% (inactive) |
| COc1ccc(S(=O)(=O)N2CCC(C(=O)Nc3ccc(Oc4ccccc4)cc3)CC2)cc1 | 72% (inactive) |
| NC(=O)c1nc(-c2ccc(F)c(F)c2)nc2c1[nH]c(=O)n2-c1cccc(Cl)c1 | 86% (inactive) |
| CCOC(=O)c1cnc2ccc(C(=O)OC)cc2c1Nc1ccc(N2CCOCC2)cc1 | 144% (inactive) |
| CCN(CC)c1ccc(NC(=O)C(NS(=O)(=O)c2cccs2)C(C)C)c(C)c1 (stereo unspecified) | 141% (inactive) |
| COc1ccccc1CNC(=O)CCc1c(C)c2ccc(OC)c(C)c2oc1=O | 74% (inactive) |
| CCCCN(CC)CCCNC(=O)c1cn(CC)c2ccc(S(=O)(=O)N3CCOCC3)cc2c1=O | 89% (inactive) |
| CCOc1ccc(CCNC(=O)c2ccc3nc(CC)c(CC)nc3c2)cc1 | 91% (inactive) |

| SMILES | survival |
| --- | --- |
| COc1ccc(Nc2cc(C(=O)NCCCN(C)C3CCCCC3)c3ccccc3n2)cc1 | 97% (inactive) |
| Cc1ccc(NC(=O)c2oc3ccc(S(=O)(=O)N4CCCCCC4)cc3c2C)cc1Cl | 86% (inactive) |
| Cc1ccc(NC(=O)CCCn2c(=O)c3cccn3c3ccccc32)cc1C | 61% (inactive) |
| COc1ccc(CNC(=O)CN2CCSc3ccccc32)c(OC)c1 | 120% (inactive) |
| Cc1oc(-c2ccc(Cl)cc2)nc1CN1CCCC(C(=O)NCCc2ccc(Cl)cc2)C1 (stereo unspecified) | 54% (inactive) |
| COCCN1Cc2cc3cc4c(cc3nc2SC1=Nc1cccc(OC)c1)OCO4 | 87% (inactive) |
| COc1ccccc1CCNC(=O)c1ccc2c(c1)c(C)c(C)n2C | 95% (inactive) |
| O=C(NCC1CCCO1)C12CC3CC(CC(C3)C1)C2 (stereo unspecified) | 109% (inactive) |
| COc1ccc(N2CCN(c3ncnc4c3cnn4-c3ccc(C)c(Cl)c3)CC2)cc1 | 96% (inactive) |
| Cc1ccc(CSc2nc3cc(C(=O)NC4CCCC4)ccc3c(=O)n2Cc2ccccc2)cc1 | 57% (inactive) |
| CCCCC1CCC(C(=O)N2CC(=O)Nc3ccc(C)cc3C2c2ccc(F)cc2)CC1 (stereo unspecified) | 126% (inactive) |
| Cc1ccc(-c2nc3sccn3c2Nc2ccccc2C)cc1 | 48% (inactive) |
| O=C(CSc1nnc(Cc2ccccc2)n1Cc1ccco1)NC1CCCC1 | 44% (active) |
| CCOc1ccc(CCNC(=O)Cn2nnc(-c3ccc(C(F)(F)F)cc3)n2)cc1OCC | 82% (inactive) |
| Cc1ccc(C)c(Cn2cc(CCC(=O)NC3CCCCC3)c3ccccc32)c1 | 86% (inactive) |
| CCCOc1ccccc1C1Oc2nc(SC)nnc2-c2ccccc2N1C(C)=O (stereo unspecified) | 82% (inactive) |
| Cn1c(=O)c2cc(C(=O)NCCCN3CCN(c4ccc(F)cc4)CC3)sc2c2ccccc21 | 70% (inactive) |
| Cc1ccc2[nH]cc(C(c3ccccc3)c3ccc(C)s3)c2c1 (stereo unspecified) | 25% (active) |
| CCOC(=O)c1c(C)[nH]c(C)c1S(=O)(=O)NCC(=O)Nc1cc(C)ccc1OC | 60% (inactive) |
| O=C(Cn1ncn2c(cc3ccccc32)c1=O)NCc1ccc(F)cc1 | 104% (inactive) |
| O=C(c1ccccc1F)N1CCC(c2nc3c(nnn3Cc3cccc(F)c3)c(=O)[nH]2)CC1 | 47% (inactive) |
| COc1ccc(C(=O)Nc2cccc(-c3nc4cccnc4s3)c2C)c(OC)c1 | 103% (inactive) |
| COc1ccc(C(=O)NCC(c2cccnc2)N2CCc3ccccc3C2)cc1 (stereo unspecified) | 77% (inactive) |
| CCN1CCSc2ccc(C(=O)NCc3cccc(F)c3)cc21 | 61% (inactive) |

| SMILES | survival |
| --- | --- |
| CCc1ccc(C2c3c(-c4ccccc4)n[nH]c3C(=O)N2c2ccc(C(=O)O)cc2)cc1 (stereo unspecified) | 48% (active) |
| O=C(Nc1ccc2c(c1)N(C1CCCC1)C(=O)c1ccccc1S2)c1ccc(F)cc1 | 66% (inactive) |
| Cc1cccc(Nc2nc(-c3ccccc3)nc3ccccc23)c1 | 1% (active) |
| CCCSCCCNC(=O)C1CCN(c2nc3ccccc3nc2C(F)(F)F)CC1 | 0% (active) |
| Nc1ccc2oc(-c3ccccc3Br)nc2c1 | 87% (inactive) and 39% (active) |
| CC(Oc1ccccc1)C(=O)Nc1nc2ccc(S(N)(=O)=O)cc2s1 (stereo unspecified) | 102% (inactive) |
| Cc1nc2ccn(Cc3cccs3)c(=O)c2cc1C(=O)NCc1ccc(Cl)cc1 | 49% (inactive) |
| CC(C)COC(=O)Cc1c(O)c2ccccc2[nH]c1=O | 39% (active) |
| COc1ccc(Cn2ccn(CC(=O)Nc3cc(C)ccc3C)c(=O)c2=O)cc1 | 47% (active) |
| Cn1cc(S(=O)(=O)N2CCCCCC2)cc1C(=O)N1CCN(c2ccc(F)cc2)CC1 | 75% (inactive) |
| CCOc1ccc(NC(=O)N(Cc2c[nH]c3ccccc23)C2CCCCC2)cc1 | 74% (inactive) |
| O=C(CCn1c(=O)c2cccn2c2ccc(F)cc21)NCCc1ccccc1 | 42% (active) |
| CCOC(=O)c1c(-c2ccc(OC)cc2)oc2ccc(OCc3ccccc3C)cc12 | 51% (inactive) |
| O=C(Cn1c(=O)n(-c2ccccc2)c(=O)c2ccc(C(=O)NCc3ccc4c(c3)OCO4)cc21)Nc1ccc(F)cc1 | 64% (inactive) |
| CCOc1ccc(-n2c(SCC(=O)NC3CCCCC3)nc3c([nH]c4ccccc43)c2=O)cc1 | 92% (inactive) |
| O=C1c2[nH]nc(-c3ccccc3O)c2C(c2cccc(O)c2)N1Cc1cccnc1 (stereo unspecified) | 95% (inactive) |
| O=C(Cn1cc(SCc2ccc(F)cc2)c2ccccc21)N1CCCCC1 | 79% (inactive) |
| CSc1nc(NNC(=O)c2ccco2)c2c3c(sc2n1)COC(C)(C)C3 | 81% (inactive) |
| Cc1c(Cl)cccc1NC(=O)CC(c1cccs1)N1Cc2ccccc2C1=O (stereo unspecified) | 32% (active) |
| CCn1cc(C(=O)NCc2ccc(Cl)cc2)c(=O)c2cc(S(=O)(=O)N3CCc4ccccc4C3)ccc21 | 64% (inactive) |
| CN(C)c1oc(-c2ccc(COc3ccccc3)o2)nc1C#N | 39% (active) |
| CCOC(=O)c1ccc(NC(=O)CSc2cc(-c3ccccc3)nc(C)n2)cc1 | 40% (active) |
| COc1ccccc1C(=O)Nc1nnc(S(=O)(=O)N2CCCCC2)s1 | 69% (inactive) |
| COC(=O)C1=CN(C2CC2)C=C(C(=O)OC)C1c1ccsc1 | 60% (active) |

| SMILES | survival |
| --- | --- |
| Cc1ccc(N2CCN(C(=O)c3nn(C)c4c3CS(=O)(=O)c3ccccc3-4)CC2C)cc1 (stereo unspecified) | 56% (inactive) |
| O=C(CCSc1nnc(-c2ccco2)o1)Nc1ccccc1 | 86% (inactive) |
| O=C(CSc1nc(-c2ccccc2)cc(=O)[nH]1)Nc1ccccc1 | 77% (inactive) |
| O=C(C1CCC(Cn2c(=O)c3sccc3n(Cc3ccccc3)c2=O)CC1)N1CCCCC1 (stereo unspecified) | 78% (inactive) |
| CCC(=O)Nc1ccc(-c2nc3ncccc3o2)cc1C | 73% (inactive) |
| COc1ccccc1-c1nnc(SCCOc2ccccc2C)o1 | 73% (inactive) |
| COc1ccc2oc(=O)c(C(=O)Nc3ccc(C(=O)O)cc3)cc2c1 | 136% (inactive) |
| Cc1ccc2c(c1)N(CC(=O)N(Cc1cccnc1)C1CCCC1)C(=O)C(C)O2 (stereo unspecified) | 97% (inactive) |
| CCn1c2ccccc2c2cc(CN3CCN(Cc4ccc(OC)c(OC)c4)CC3)ccc21 | 17% (active) |
| CC(=O)Nc1ccc(S(=O)(=O)NCc2ccc3c(c2)CCN3C(C)=O)cc1 | 89% (inactive) |
| O=C(c1ccccc1)N1CCCCC1CCN1CCCCC1 (stereo unspecified) | 70% (inactive) |
| CCc1ccc(CNC(=O)c2cc3ccccn3n2)cc1 | 97% (inactive) |
| COc1ccc(Cc2nnc(SCC(N)=O)o2)cc1 | 76% (inactive) |
| O=C(O)C1C2C=CC(C2)C1C(=O)NCc1cccs1 (stereo unspecified) | 83% (inactive) |
| COc1ccc(Cl)cc1-n1nnc(-c2nsc(NC(=O)c3ccccc3Cl)n2)c1C | 23% (active) |
| COC(=O)c1ccc(Cn2c(SCc3ccccc3F)nc3ccncc32)cc1 | 42% (active) |
| Cc1cccc(CN2CCC(CNC(=O)c3c(C)oc4ncnc(N5CCCCC5)c34)CC2)c1 | 77% (inactive) |
| CCCCN(C)CCNC(=O)c1c2c(nc3ccccc13)C(=O)N(C1CCCCC1)C2 | 102% (inactive) |
| O=C(Cc1ccccc1)NC1CC(=O)N(c2ccccc2)C1 (stereo unspecified) | 87% (inactive) |
| COc1ccc(C(=O)/C=C/c2cn(CC(O)CN(CC(C)C)CC(C)C)c3ccccc23)cc1 (stereo unspecified) | 58% (inactive) |
| CCN(C(=O)Cc1nc(-c2ccc(OC)cc2)no1)c1cccc(Cl)c1 | 83% (inactive) |
| CCOc1cccc(NC(=O)CSc2ncc(-c3ccccc3)[nH]2)c1 | 49% (inactive) |
| CC(=O)N1CCc2c(sc3c2c(=O)n(-c2ccccc2)c(=O)n3CC(=O)Nc2ccccc2)C1 | 91% (inactive) |
| CC(C)CCNC(=O)c1nn(C)c2c1CSc1ccccc1-2 | 70% (inactive) |
